Screens: PubChem, National Center for Advancing Translational Sciences (NCATS)
An excerpt weighted towards active compounds, which were near 5.1% of everything screened.
Tau fluor counter = counter-screen for tau fibril formation inhibitors. tau K18 P301L Alexa594 fluorescence, heparin fibrillization. Potency, µM (titrated, usually from 57.7 µM), without a hit: at the highest dose activity change, negative = decrease. 280,000 compounds, 0.93% hits. AID 1463; also: potency is read from the fitted curve at half-maximal effect; nearly all actives have a fitted effect of over 55% in size
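Human K18 P301L tau (15 uM unlabeled plus 0.24 uM Alexa 594-labeled, final) in 100 mM sodium acetate pH 7 was mixed with compound and 20 uM heparin and incubated 6 hr at 37 C.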
Tau fibril ThT = tau fibrillization inhibition (ThT binding). P10636. recombinant tau K18 P301L, heparin-induced fibrillization, ThT fluorescence. Potency, µM (series often up to 57.4 µM), for the others: at the highest dose activity, negative = inhibition, most hits filed as inhibitors. 270,000 compounds, 2.1% hits. AID 1460; also: potency is read from the fitted curve at half-maximal effect; nearly all actives have a fitted effect of over 55% in size
Target sequence (P10636 561-689 P618L limits assumed): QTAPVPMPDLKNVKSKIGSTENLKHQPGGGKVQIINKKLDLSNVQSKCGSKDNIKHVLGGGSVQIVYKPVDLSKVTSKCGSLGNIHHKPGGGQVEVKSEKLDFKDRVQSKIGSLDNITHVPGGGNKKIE
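Using a mix of unlabeled (15 uM) and Alexa 594-labeled (0.24 uM) tau K18 P301L, heparin-triggered fibrillization over 6 hr at 37 C was scored by ThT fluorescence.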
JMJD2E inh = blocks human JMJD2E demethylase activity; B2RXH2; JMJD2E catalytic domain, FDH-coupled NADH fluorescence (FDH is formaldehyde dehydrogenase); Potency, µM (top dose mostly 57.1 µM), inactives show top-dose activity change, negative = inhibition, hits mostly inhibitors; 230,000 compounds, 1.6% hits; active = well fitted inhibition curve with a large enough effect, not every such curve was filed as active; inconclusive = small, poorly fitted or top-dose-only effect, or another doubt; inactive = no such curve, though single readings can be large or run the other way;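 also: potency is read from the fitted curve at half-maximal effect; 0% = wells with enzyme and -100% = buffer wells without enzyme; nearly all actives have a fitted effect of over 50% in size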
Tau fibril FP = inhibitors of human tau fibril formation; Potency, µM (top dose mostly 57.7 µM), inactives show top-dose activity, negative = inhibition, actives largely listed as inhibitors; K18 P301L tau heparin fibrillization, Alexa594 FP, 6 h; 280,000 compounds, 0.39% hits; P10636; also: potency is read from the fitted curve at half-maximal effect; nearly all actives have a fitted effect of over 55% in size
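Read-out: fluorescence polarization of Alexa 594-labeled tau (0.24 uM), 555 nm excitation, 632 nm emission. Mixtures held 15 uM unlabeled K18 P301L, compound and 20 uM heparin, pH 7 acetate buffer, incubated 6 hr at 37 C.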
PNC assembly inh = inhibitors of perinucleolar compartment assembly; PC3M PTB-GFP, PNC prevalence imaging, 16 h; active compounds read low; activity change (PNC), negative = inhibition, % at 10 µM; 140,000 compounds, 3.1% hits; AID 2417;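 active = readout at or below -70, meaning at least 70% loss of cells showing the perinucleolar compartment, a nuclear body marking cancer cells; inconclusive = readout between -30 and a set limit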;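 also: plate controls were DMSO wells for no effect and camptothecin positive control wells for full effect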
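Read-out is percentage of cells bearing a perinucleolar compartment, from automated 20x imaging of fixed, Hoechst-stained PC3M PTB-GFP cells. Cells were seeded 4 h, then exposed 16 h to compound (23 nl of library stock) in duplicate plates.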
NPSR antagonist = neuropeptide S receptor (human) antagonism, cAMP. 220,000 compounds, 1% hits. Q6W5P4. CHO-NPSR cells, cAMP TR-FRET, antagonist mode. Potency, µM (series often up to 38.3 µM), for inactives: at the highest dose activity change, negative = inhibition, hits mostly inhibitors. AID 1461; also: potency is read from the fitted curve at half-maximal effect; nearly all actives have a fitted effect of over 50% in size
Target sequence (Q6W5P4 whole entry, looked up): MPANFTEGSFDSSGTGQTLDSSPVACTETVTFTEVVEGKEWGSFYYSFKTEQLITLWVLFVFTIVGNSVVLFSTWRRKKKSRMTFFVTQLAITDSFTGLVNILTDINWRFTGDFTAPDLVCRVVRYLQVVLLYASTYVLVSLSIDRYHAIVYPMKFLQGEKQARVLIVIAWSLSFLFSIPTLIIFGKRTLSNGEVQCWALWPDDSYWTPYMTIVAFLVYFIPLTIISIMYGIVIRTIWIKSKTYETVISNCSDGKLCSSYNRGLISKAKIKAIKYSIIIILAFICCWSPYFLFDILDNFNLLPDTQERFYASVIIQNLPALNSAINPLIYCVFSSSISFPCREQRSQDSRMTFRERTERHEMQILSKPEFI
Starred values were filed as active, the others as inactive; [ ] = another dose, or the depositor's remark. Unless noted, calls follow the shape of the dose curve; as a rule, active = well fitted curve in the direction sought with a large enough effect; inconclusive = small, poorly fitted or top-dose-only effect, or another doubt; inactive = no such curve, though single readings can be large; an effect the other way counts as inactive or inconclusive. Unless noted, % is scaled to controls: 0 for no effect and ±100 for the full control effect.

What do the screens show for `CC1CCc2c(sc(NC(=O)CN3CCN(C(=O)c4ccco4)CC3)c2C#N)C1` (stereo unspecified)?
Tau fluor counter: 1.3%; Tau fibril ThT: -8.6%; JMJD2E inh: -3.1%; Tau fibril FP: -2.9%; PNC assembly inh: -116.6*; NPSR antagonist: -20.8%[46.1 µM]

Results for CCC(NC(C)C)C(O)c1ccc(O)c(O)c1 (stereo unspecified) ?
Tau fluor counter: inconclusive; Tau fibril ThT: inconclusive; JMJD2E inh: 12.6µM*; Tau fibril FP: -11.1%; PNC assembly inh: -23.2; NPSR antagonist: -6.2%

Results for COc1ccc(-c2cn3c(n2)sc2cc(C(=O)NCC(C)c4ccccc4)ccc23)cc1 (stereo unspecified) ?
Tau fluor counter: -9.6%; Tau fibril ThT: -8.9%; Tau fibril FP: 4.9%

Results for COc1cc(SSc2cc(OC)cc([N+](=O)[O-])c2N)c(N)c([N+](=O)[O-])c1 ?
Tau fluor counter: inconclusive; JMJD2E inh: 2.51µM*; Tau fibril FP: inconclusive; NPSR antagonist: 3.16µM*

What do the screens show for `CCN1C(=O)[C@@H]2[C@H]3C(=CC[C@H]2C1=O)C(=O)[C@H]1OC1[C@H]3O` (stereo partly specified)?
Tau fluor counter: -25.6%[11.6 µM]; Tau fibril ThT: 3.98µM*; Tau fibril FP: inconclusive

How did Cc1ccc(-c2cn(-c3ccccc3)c(SCC(=O)NC3CCS(=O)(=O)C3)n2)cc1C (stereo unspecified) do in these assays?
Tau fluor counter: -9.6%; Tau fibril ThT: -8.2%; JMJD2E inh: 10.6%; Tau fibril FP: 1.9%; PNC assembly inh: -83.3*; NPSR antagonist: -15.8%

How did O=C(Nc1c2c(nc3ccccc13)CCCC2)c1ccccc1F do in these assays?
Tau fluor counter: -14.7%; Tau fibril ThT: inconclusive; JMJD2E inh: -4.9%; Tau fibril FP: -3.4%; PNC assembly inh: -119.3*; NPSR antagonist: 9.2%

How did CN(c1ccccc1)S(=O)(=O)c1cccc(NC(=O)c2ccc3ncsc3c2)c1 do in these assays?
Tau fluor counter: 15.8µM*[quencher]; Tau fibril ThT: -7.0%; JMJD2E inh: -10.1%; Tau fibril FP: inconclusive; NPSR antagonist: 11.2%[7.67 µM]

How did CC(=C1C(=O)c2ccccc2C1=O)N1CCC(C(N)=O)(N2CCCCC2)CC1 do in these assays?
Tau fluor counter: -20.0%; Tau fibril ThT: 31.6µM*; JMJD2E inh: inconclusive; Tau fibril FP: -8.8%; PNC assembly inh: 21.7; NPSR antagonist: -8.4%[46.1 µM]

What do the screens show for `O=C(Nc1ccc(O)c2c(=O)cc(-c3ccccc3Cl)oc12)c1ccc(Br)cc1`?
Tau fluor counter: -18.1%; Tau fibril ThT: 14.1µM*; Tau fibril FP: 4.6%

How did COc1ccc(C(=NNc2ccccc2C(=O)O)c2ccc(OC)cc2)cc1 do in these assays?
Tau fluor counter: inconclusive; Tau fibril ThT: inconclusive; JMJD2E inh: -1.1%; Tau fibril FP: 4.8%; PNC assembly inh: inconclusive; NPSR antagonist: 7.94µM*

What do the screens show for `CC1=C(C#N)c2nc(N)c(C#N)c(C)c2/C1=C\c1ccc(-c2ccccc2C(=O)O)o1`?
Tau fluor counter: inconclusive; Tau fibril ThT: 8.91µM*; JMJD2E inh: inconclusive; Tau fibril FP: inconclusive; NPSR antagonist: -7.8%

Results for Cc1ccc(C(=O)CSc2nc(C)cc(C)c2C(N)=O)cc1 ?
Tau fluor counter: -8.5%; Tau fibril ThT: -18.0%; JMJD2E inh: -2.6%; Tau fibril FP: 0.1%; PNC assembly inh: -87.8*; NPSR antagonist: -20.6%[46.1 µM]

How did O=C(N/N=C/c1ccc(Cl)cc1Cl)c1cccc(F)c1 do in these assays?
Tau fluor counter: -28.8%; Tau fibril ThT: inconclusive; JMJD2E inh: 9.7%; Tau fibril FP: -8.0%; PNC assembly inh: -11.8; NPSR antagonist: -27.5%[46.1 µM]

What do the screens show for `CCc1ccc(OCC(=O)NCC(c2ccc(Cl)cc2)N2CCOCC2)cc1` (stereo unspecified)?
Tau fluor counter: -1.9%; Tau fibril ThT: -9.1%; Tau fibril FP: 1.9%

Results for COc1cc2[nH]c(=O)n(CCCCCC(=O)N3CCN(c4ccc(Cl)cc4)CC3)c(=O)c2cc1OC ?
Tau fluor counter: -26.1%; Tau fibril ThT: inconclusive; Tau fibril FP: -14.3%

What do the screens show for `O=C(N/N=C/c1c[nH]c2ccccc12)c1cc(-c2ccc3ccccc3c2)n[nH]1`?
Tau fluor counter: 5.2%; Tau fibril ThT: 3.1%; JMJD2E inh: 4.5%; Tau fibril FP: 6.4%; PNC assembly inh: -112.6*; NPSR antagonist: 6.2%

How did CCN1/C(=C2\C(=O)N(c3ccccc3)N=C2C)C=Cc2cc(C)ccc21 do in these assays?
Tau fluor counter: -7.0%; Tau fibril ThT: inconclusive; JMJD2E inh: -8.4%; Tau fibril FP: 3.8%; PNC assembly inh: inconclusive; NPSR antagonist: -12.8%

What do the screens show for `Cc1cccc(C)c1-n1ncc(C(=O)N2CCN(c3ccccn3)CC2)c1C1CCN(C(=O)OC(C)(C)C)CC1`?
Tau fluor counter: -5.6%; Tau fibril ThT: -17.3%; Tau fibril FP: -2.3%

What do the screens show for `COc1ccc(S(=O)(=O)N2CCC(c3nnnn3-c3ccccc3)CC2)cc1OC`?
Tau fluor counter: -29.2%; Tau fibril ThT: -7.9%; Tau fibril FP: 0.1%

Results for Cc1ccc2c(c1)-c1nc(-c3ccc(Cl)cc3)cc(-c3coc4ccccc4c3=O)c1CO2 ?
Tau fluor counter: -10.6%; Tau fibril ThT: -4.6%; Tau fibril FP: -0.6%

What do the screens show for `Cc1ccc(CNC(=O)C2CCN(C(=O)N3CC(C)Oc4ccc(Cl)cc43)CC2)cc1` (stereo unspecified)?
Tau fluor counter: inconclusive; Tau fibril ThT: inconclusive; Tau fibril FP: -14.8%

Results for Brc1ccc(-c2nc(N/N=C/c3cccnc3)c3ccccc3n2)cc1 ?
Tau fluor counter: inconclusive; Tau fibril ThT: -14.6%; JMJD2E inh: inconclusive; Tau fibril FP: inconclusive; PNC assembly inh: 4.3; NPSR antagonist: 10µM*

What do the screens show for `Cc1ccc(-c2ccc(/C=N/NC(N)=S)o2)cc1`?
Tau fluor counter: -20.4%; Tau fibril ThT: inconclusive; JMJD2E inh: inconclusive; Tau fibril FP: -11.1%; NPSR antagonist: 6.31µM*

How did COc1ccc(CNC(=O)CCn2c(=O)c3cccn3c3ccc(F)cc32)cc1OC do in these assays?
Tau fluor counter: -12.2%; Tau fibril ThT: -1.4%; Tau fibril FP: -6.0%

How did COc1ccc(C2=C(N3CCN(c4cccc(C)c4)C(C)C3)c3ccccc3C2=O)cc1 (stereo unspecified) do in these assays?
Tau fluor counter: inconclusive; Tau fibril ThT: inconclusive; Tau fibril FP: 6.5%
